Results as given in PubChem BioAssay.
The source made the active and inactive calls.

How the values were obtained:
[1] = binders of probe aFSTL3 on microarray, primary screen, stem cell growth factor project, biochemical, small-molecule microarray, fluorescence 635/667 (AID 1064); conditions: higher = more signal;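 also: measures binding of the biotinylated anti-FSTL3 antibody to printed compounds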
[2] = binders from COS7 lysate, DM2A8 probe, primary screen, torsin A project, cell lysate, small-molecule microarray, fluorescence 635/667 (AID 1065); conditions: higher = more signal, COS7 lysate expressing mutant human TOR1A
[3] = binders of probe aFGF2 on microarray, primary screen, stem cell growth factor project, biochemical, small-molecule microarray, fluorescence 635/667 (AID 1067); conditions: higher = more signal;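 also: measures binding of biotinylated aFGF2 protein to printed compounds on slides; z-score merges feature fluorescence and signal-to-noise across triplicate slides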
[4] = binders of probe aFGF10 on microarray, primary screen, stem cell growth factor project, biochemical, small-molecule microarray, fluorescence 635/667 (AID 1071); conditions: higher = more signal;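 also: score merges 667 nm spot intensity and signal to noise from triplicate slides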
[5] = target: Neurogenic locus notch homolog protein 2 (Homo sapiens) (UniProt Q04721); assay: Notch2 binders on small-molecule microarrays, primary screen, biochemical, small-molecule microarray, 635 nm fluorescence, stem cell growth factors (AID 1073); conditions: Notch2 binding, higher = more signal
[6] = target: Pro-neuregulin-1, membrane-bound isoform (Homo sapiens) (UniProt Q02297); assay: NRG1 binders on small-molecule microarrays, primary screen, psychiatric disease protein project, biochemical, small-molecule microarray, fluorescence 635/667 (AID 1075); conditions: NRG1 binding, 635 nm fluorescence, higher = more signal;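 also: score combines 667 nm spot fluorescence with signal to noise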
[7] = system: Neuregulin-1 EGF-like domain; assay: binders of neuregulin-1 EGF-like domain, primary screen, biochemical, small-molecule microarray, 635 nm fluorescence (AID 1081); conditions: small-molecule microarray binding, higher = more signal;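 also: binding of the protein to compounds printed on small-molecule microarray slides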
[8] = FRG1 promoter luciferase signal modulators, primary screen, FRG1 inhibition for FSHD, cell-based, C2C12 myotubes, firefly/Renilla luciferase, luminescence (AID 1084); conditions: higher = more signal, called active from +8 up or from −8 down
[9] = binders of probe aFST on microarray, primary screen, stem cell growth factor project, biochemical, small-molecule microarray, fluorescence 635/667 (AID 1086); conditions: higher = more signal;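 also: score merges 667 nm fluorescence with signal-to-noise of each printed compound spot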
[10] = binders of probe aHhip on microarray, primary screen, stem cell growth factor project, biochemical, small-molecule microarray, fluorescence 635/667 (AID 1087); conditions: higher = more signal;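 also: score merges spot fluorescence at 667nm with spot signal to noise ratio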
[11] = system: PRMT1 (protein arginine N-methyltransferase 1); assay: PRMT1 binders on small-molecule microarrays, primary screen, biochemical, small-molecule microarray, 635 nm fluorescence (AID 1088); conditions: small-molecule microarray binding, higher = more signal;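 also: binding of Prmt1 protein to compounds spotted on small-molecule microarray slides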
[12] = yeast growth modulation, basal conditions, primary screen, YJM789 clinical isolate, OD600, 24 h (AID 1089);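 also: growth of clinical yeast isolate S. cerevisiae YJM 789 seeded 1000 cells per well; test concentration not given here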; conditions: S. cerevisiae YJM789 growth, higher = more signal, called active from +8 up or from −8 down
[13] = fission yeast growth modulation, primary screen, strain 972, OD600, 24 h, no modulator (AID 1090);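 also: basal condition with compound alone and no growth modifier present; test concentration not given here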; conditions: S. pombe 972 growth, higher = more signal, called active from +8 up or from −8 down
[14] = S. cerevisiae growth modulation with rapamycin, primary screen, strain BY4716, OD600, 96 h (AID 1091); conditions: higher = more signal, called active from +8 up or from −8 down; also: test concentration not given here
[15] = target: Torsin-1A-interacting protein 2 (Homo sapiens) (UniProt Q8NFQ8); assay: LULL1 binders on small-molecule microarray, primary screen, cell lysate, human LULL1 lysate, 635/667 nm fluorescence (AID 1092); conditions: hLULL1 lysate binding, 635 nm fluorescence, higher = more signal;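 also: probe is lysate of COS7 cells overexpressing human LULL1; score merges per-feature 667 nm fluorescence with signal-to-noise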
[16] = E. coli growth modulation, two-sided OD650, primary screen, E. coli filamentation project, strain DRC41, 24 h (AID 1093); conditions: OD650, 24 h, higher = more signal, called active from +8 up or from −8 down;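 also: MC1000 strain lacking acrAB efflux and sulA so SOS filamentation is blocked; test concentration not given here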
[17] = small-molecule microarray binders of probe aLefty2, primary screen, biochemical, biotinylated probe, 635/667 nm fluorescence (AID 1094); conditions: higher = more signal;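 also: score merges spot fluorescence near 667 nm with spot signal-to-noise ratio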
[18] = system: Noggin (protein binding on small-molecule microarray); assay: Noggin binders on small-molecule microarray, primary screen, biochemical, 635/667 nm fluorescence (AID 1095); conditions: 635 nm fluorescence, higher = more signal;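 also: score merges 667 nm feature fluorescence with signal to noise over triplicate slides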
[19] = target: Neurogenic locus notch homolog protein 3 (Homo sapiens) (UniProt Q9UM47); assay: NOTCH3 binders on small-molecule microarray, primary screen, biochemical, 635/667 nm fluorescence (AID 1096); conditions: NOTCH3 binding, 635 nm fluorescence, higher = more signal
[20] = small-molecule microarray binders of probe aEGFR, primary screen, biochemical, biotinylated probe, 635/667 nm fluorescence (AID 1097); conditions: higher = more signal;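 also: probe is a biotinylated anti-EGFR antibody binding compounds printed on slides; score combines fluorescence near 667 nm and signal to noise of each spot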

Sequence of Pro-neuregulin-1, membrane-bound isoform (Homo sapiens) (Q02297 whole entry, looked up, the tested form may be a part, canonical isoform): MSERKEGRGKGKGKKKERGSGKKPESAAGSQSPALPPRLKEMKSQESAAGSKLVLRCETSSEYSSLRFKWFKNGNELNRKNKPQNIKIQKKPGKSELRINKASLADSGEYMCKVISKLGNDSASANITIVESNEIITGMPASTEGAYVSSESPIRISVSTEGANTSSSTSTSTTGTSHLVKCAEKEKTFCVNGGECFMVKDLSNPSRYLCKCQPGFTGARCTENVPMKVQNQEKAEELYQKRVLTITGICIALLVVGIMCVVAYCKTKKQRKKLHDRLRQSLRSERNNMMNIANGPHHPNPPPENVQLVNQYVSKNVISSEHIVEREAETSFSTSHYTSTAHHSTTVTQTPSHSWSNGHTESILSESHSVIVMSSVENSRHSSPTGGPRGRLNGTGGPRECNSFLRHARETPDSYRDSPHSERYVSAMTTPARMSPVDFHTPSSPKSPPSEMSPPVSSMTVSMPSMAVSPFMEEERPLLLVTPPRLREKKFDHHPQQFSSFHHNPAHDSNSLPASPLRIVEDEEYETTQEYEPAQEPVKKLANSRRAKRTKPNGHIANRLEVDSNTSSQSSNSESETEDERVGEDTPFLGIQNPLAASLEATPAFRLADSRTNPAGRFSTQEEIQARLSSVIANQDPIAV
Sequence of Neurogenic locus notch homolog protein 2 (Homo sapiens) (Q04721 whole entry, looked up, canonical isoform): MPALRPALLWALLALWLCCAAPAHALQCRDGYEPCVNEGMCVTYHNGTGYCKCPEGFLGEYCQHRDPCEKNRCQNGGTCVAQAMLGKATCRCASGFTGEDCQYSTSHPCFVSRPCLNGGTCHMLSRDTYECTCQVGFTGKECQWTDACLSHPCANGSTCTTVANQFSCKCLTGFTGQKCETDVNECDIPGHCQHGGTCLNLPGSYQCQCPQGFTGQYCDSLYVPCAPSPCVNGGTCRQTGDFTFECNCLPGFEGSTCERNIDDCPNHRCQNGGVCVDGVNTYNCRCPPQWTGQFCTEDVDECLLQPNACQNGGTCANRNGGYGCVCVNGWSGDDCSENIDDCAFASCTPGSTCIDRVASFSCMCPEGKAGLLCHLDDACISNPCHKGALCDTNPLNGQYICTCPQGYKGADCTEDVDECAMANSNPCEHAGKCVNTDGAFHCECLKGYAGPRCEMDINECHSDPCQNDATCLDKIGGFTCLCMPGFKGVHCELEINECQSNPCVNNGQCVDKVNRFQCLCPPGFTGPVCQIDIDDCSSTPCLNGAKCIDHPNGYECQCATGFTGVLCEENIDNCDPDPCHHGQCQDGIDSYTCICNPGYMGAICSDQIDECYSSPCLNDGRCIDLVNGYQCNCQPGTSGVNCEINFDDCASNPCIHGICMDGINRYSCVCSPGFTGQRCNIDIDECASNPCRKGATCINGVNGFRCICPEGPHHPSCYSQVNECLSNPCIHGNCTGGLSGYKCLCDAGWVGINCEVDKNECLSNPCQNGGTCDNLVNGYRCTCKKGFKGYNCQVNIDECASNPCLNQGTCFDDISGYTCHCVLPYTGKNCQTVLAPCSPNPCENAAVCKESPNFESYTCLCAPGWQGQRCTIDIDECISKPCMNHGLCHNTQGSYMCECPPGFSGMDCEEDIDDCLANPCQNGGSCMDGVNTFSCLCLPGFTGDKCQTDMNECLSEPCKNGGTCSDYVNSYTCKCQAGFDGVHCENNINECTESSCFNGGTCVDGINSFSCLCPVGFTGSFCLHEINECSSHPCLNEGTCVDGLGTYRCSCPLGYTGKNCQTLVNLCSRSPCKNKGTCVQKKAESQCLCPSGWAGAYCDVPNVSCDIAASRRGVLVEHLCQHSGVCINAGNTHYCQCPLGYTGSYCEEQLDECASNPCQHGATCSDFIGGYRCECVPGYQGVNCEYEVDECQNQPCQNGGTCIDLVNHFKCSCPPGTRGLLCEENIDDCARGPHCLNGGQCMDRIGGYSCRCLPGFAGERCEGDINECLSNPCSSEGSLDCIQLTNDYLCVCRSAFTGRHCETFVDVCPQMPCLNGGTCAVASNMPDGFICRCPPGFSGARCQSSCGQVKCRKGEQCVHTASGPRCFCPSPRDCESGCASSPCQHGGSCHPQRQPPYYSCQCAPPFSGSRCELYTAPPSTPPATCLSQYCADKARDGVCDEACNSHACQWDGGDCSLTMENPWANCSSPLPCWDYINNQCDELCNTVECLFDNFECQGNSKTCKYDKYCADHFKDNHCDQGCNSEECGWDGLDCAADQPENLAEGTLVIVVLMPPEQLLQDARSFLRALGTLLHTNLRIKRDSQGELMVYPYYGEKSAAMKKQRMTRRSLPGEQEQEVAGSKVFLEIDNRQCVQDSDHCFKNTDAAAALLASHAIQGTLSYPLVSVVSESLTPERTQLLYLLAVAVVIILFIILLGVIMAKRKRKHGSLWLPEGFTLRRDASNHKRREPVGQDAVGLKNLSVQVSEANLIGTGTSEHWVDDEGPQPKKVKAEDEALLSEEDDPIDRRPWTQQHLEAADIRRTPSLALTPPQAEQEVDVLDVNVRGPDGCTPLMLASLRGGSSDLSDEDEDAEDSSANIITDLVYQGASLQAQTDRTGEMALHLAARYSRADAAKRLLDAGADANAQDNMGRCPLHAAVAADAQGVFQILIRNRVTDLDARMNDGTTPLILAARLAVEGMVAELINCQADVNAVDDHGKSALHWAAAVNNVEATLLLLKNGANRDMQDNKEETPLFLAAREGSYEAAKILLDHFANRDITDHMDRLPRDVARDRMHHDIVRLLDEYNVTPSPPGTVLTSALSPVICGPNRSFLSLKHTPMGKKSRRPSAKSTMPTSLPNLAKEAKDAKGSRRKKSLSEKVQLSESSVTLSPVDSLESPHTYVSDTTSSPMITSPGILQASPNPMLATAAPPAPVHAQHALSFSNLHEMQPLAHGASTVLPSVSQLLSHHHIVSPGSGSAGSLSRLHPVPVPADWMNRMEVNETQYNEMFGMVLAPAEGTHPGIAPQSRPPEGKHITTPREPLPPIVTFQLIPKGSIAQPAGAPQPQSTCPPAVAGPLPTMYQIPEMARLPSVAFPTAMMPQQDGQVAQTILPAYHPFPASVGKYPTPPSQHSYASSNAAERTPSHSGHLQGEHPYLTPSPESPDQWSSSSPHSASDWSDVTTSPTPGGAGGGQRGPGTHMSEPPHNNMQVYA
Sequence of Torsin-1A-interacting protein 2 (Homo sapiens) (Q8NFQ8 whole entry, looked up): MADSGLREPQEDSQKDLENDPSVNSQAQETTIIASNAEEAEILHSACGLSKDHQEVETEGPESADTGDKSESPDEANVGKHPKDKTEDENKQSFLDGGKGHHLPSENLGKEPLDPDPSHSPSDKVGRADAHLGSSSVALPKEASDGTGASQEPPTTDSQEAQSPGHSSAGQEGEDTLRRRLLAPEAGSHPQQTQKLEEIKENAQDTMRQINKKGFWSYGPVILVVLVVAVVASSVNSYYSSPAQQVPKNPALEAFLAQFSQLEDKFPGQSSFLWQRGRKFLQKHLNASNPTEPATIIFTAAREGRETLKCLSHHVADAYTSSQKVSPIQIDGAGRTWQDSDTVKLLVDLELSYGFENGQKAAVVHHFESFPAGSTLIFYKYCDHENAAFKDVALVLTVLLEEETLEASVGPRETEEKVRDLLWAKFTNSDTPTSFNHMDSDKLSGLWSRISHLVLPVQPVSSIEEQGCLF

Structure (SMILES) | composite z-score [1] | composite z-score [2] | composite z-score [3] | composite z-score [4] | composite z-score [5] | composite z-score [6] | composite z-score [7] | z-score [8] | composite z-score [9] | composite z-score [10] | composite z-score [11] | z-score [12] | z-score [13] | z-score [14] | composite z-score [15] | z-score [16] | composite z-score [17] | composite z-score [18] | composite z-score [19] | composite z-score [20]
CCCNC(=O)[C@@]1(Sc2ccc(C)cc2)CC(=O)N(C2CCCCC2)[C@@H]1c1ccc(CO)cc1I | 0.152 | 0.481 | -0.0788 | 0.182 | 0.517 | 0.772 | 1.25 | -3.57 (inactive) | -0.0962 | -0.383 | 1.56 | -1.2 (inactive) | 0.554 (inactive) | -0.133 (inactive) | 2.44 | 0.19 (inactive) | -0.273 | -0.447 | 0.298 | -0.0643
C#C[C@@H](CC)O[Si](C#CCCCC#N)(C(C)C)C(C)C | 0.0465 | 0.934 | -0.0891 | -0.146 | -0.604 | 0.873 | 0.74 | -0.0405 (inactive) | -0.241 | -0.236 | 1.12 | -13.2 (active) | -20.1 (active) | -3.15 (inactive) | 2.2 | 0.619 (inactive) | -0.0257 | -0.298 | 0.398 | -0.128
COCCOC(=O)N1C(=O)[C@@]2(c3cc(C#Cc4ccc(OC)cc4)ccc31)[C@H](c1ccc(OCCO)cc1)N1[C@H](c3ccccc3)[C@H](c3ccccc3)OC(=O)[C@H]1[C@@H]2C(=O)Nc1nc2ccccc2s1 | -0.118 | 0.247 | -0.0262 | 0.39 | 1.21 | 0.864 | 0.718 | 2.99 (inactive) | -0.0352 | 0.0695 | 1.14 | 1.77 (inactive) | 1.43 (inactive) | 1.96 (inactive) | 2.2 | 1.82 (inactive) | 0.188 | 0.55 | 0.95 | -0.0437
CN(C)C(=O)[C@@]1(Cc2ccccc2)COC(c2ccc(OCCCO)cc2)=N1 | 0.862 | -0.111 | 0.0412 | -0.055 | -0.266 | 1.81 | 0.61 | -0.698 (inactive) | -0.341 | 0.217 | 0.243 | -0.0054 (inactive) | -4.61 (inactive) | -1.59 (inactive) | 2.87 | 1.31 (inactive) | 0.137 | -0.955 | -0.451 | 0.0005
C[C@]1(C(=O)NCC(F)(F)F)c2ccccc2C(=O)N(Cc2ccccc2)[C@H]1c1ccc(CO)cc1 | 0.472 | -1.34 | -0.167 | -0.358 | -1.52 | 0.794 | 0.711 | -1.48 (inactive) | -0.0961 | -0.0003 | -0.604 | 0.724 (inactive) | 0.645 (inactive) | -0.0993 (inactive) | 1.57 | 0.855 (inactive) | -0.0478 | -1.45 | -1.21 | -0.162
C=C(C(=O)CC[C@H](OC(=O)c1ccccc1-c1ccccc1C(=O)O)c1ccccc1OCCO)C(C)C | -0.148 | 0.724 | -0.163 | 0.782 | 0.393 | 0.61 | 1.18 | -1.38 (inactive) | 0.117 | -0.0994 | 1.41 | 0.574 (inactive) | -0.788 (inactive) | -0.927 (inactive) | 1.46 | 0.968 (inactive) | -0.199 | 0.695 | 0.257 | -0.194
C=CCC(OC(C)=O)[C@@H]1[C@@H](N(Cc2ccc(-c3cccc(C(F)(F)F)c3)o2)C(=O)Cc2ccc(OC)cc2)c2cc(OCCCO)ccc2N1C(=O)Cc1ccc2ccccc2c1 (stereo not given in full) | -0.131 | -0.919 | -0.0715 | -0.139 | -0.696 | 0.465 | 0.113 | -0.734 (inactive) | 0.069 | 0.0505 | 0.466 | 0.807 (inactive) | 0.243 (inactive) | -0.386 (inactive) | 0.958 | -0.406 (inactive) | -0.0654 | -0.621 | -0.246 | -0.217
C=C[C@@H](C)[C@H](O)c1ccc(OCCO)cc1 | 0.684 | -1.91 | -0.182 | -0.84 | -1.67 | -0.0655 | 1.04 | 5.39 (inactive) | -1.06 | -0.236 | -0.365 | 0.217 (inactive) | -0.297 (inactive) | -0.0577 (inactive) | 1.14 | -0.0261 (inactive) | -0.225 | -1.34 | -0.743 | -0.37
C=C(/C(=C/C[C@@H](OC(C)=O)c1ccc(CO)o1)c1cc(C(=O)OC)ccc1OC)C(C)C | -0.245 | -0.02 | -0.076 | 0.938 | 1.18 | 1.18 | 1.21 | -0.0698 (inactive) | -0.0417 | -0.0618 | 0.864 | 1.06 (inactive) | -0.245 (inactive) | -0.0251 (inactive) | 1.86 | -0.0453 (inactive) | -0.0142 | 0.328 | 0.213 | 0.358
